In the supplement of paper PMC9446081:
Screen size: about 39,000 compounds; about 220 (0.56%) showed activity. The sample holds actives, similar compounds and a random draw of the others, so the mix is not that of the screen. A number with no mark means an inactive call.

These molecules were tested on Escherichia coli K-12 BW25113 (assay: relative growth (OD600 normalised to plate interquartile mean) (fraction); higher = less growth inhibition, active = 0.2 or less). Conditions: 50 µM; LB; incubation time: overnight (16-24 h).
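Further: Wild-type cells incubated without shaking, value is the mean of two biological replicates.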

Point of comparison: `CCCCCCCCCCCCCCCC(=O)OCC(NC(=O)C(Cl)Cl)C(O)c1ccc([N+](=O)[O-])cc1` (centres undefined), relative growth 0.559. Against it:
- CC1=C(C(=O)NCCCN2CCN(c3ccc(F)cc3)CC2)C2(CCN(Cc3ccccc3)CC2)OC1=O — higher, 0.567
- Cn1c(=O)[nH]c(=O)c2c1nc(N1CCN(CC(N)=O)CC1)n2C/C=C/c1ccccc1 — higher, 0.988
- Cc1ccc(S(=O)(=O)N(C)C[C@H]2Oc3c(NC(=O)c4cnccn4)cccc3C(=O)N([C@H](C)CO)C[C@@H]2C)cc1 — higher, 0.975
- C[C@H]1CN([C@@H](C)CO)C(=O)c2cc(NC(=O)CCN3CCOCC3)ccc2O[C@H]1CN(C)C(=O)NC1CCCCC1 — higher, 0.98
- CS(=O)(=O)c1cc(F)ccc1N — higher, 0.965
- O=C(O)c1cccc(-c2ccco2)c1 — higher, 1.01
- CC(=O)OCC1=C[C@@H]2OC(=O)C3=CO[C@@H](O[C@H]4O[C@H](CO)[C@@H](O)[C@H](O)[C@H]4O)[C@H]1[C@@H]32 — higher, 1.01
- CNC(=O)CN1CCOC[C@@]2(C1)CN(C(=O)c1ccn[nH]1)CCO2 — higher, 0.952
- CS(=O)(=O)c1ccc(C(O)C(CO)NC(=O)C(Cl)Cl)cc1 (centres undefined) — lower, 0.375
- CCCCCCCCCCCCCCCC(=O)OC[C@@H](NC(=O)C(Cl)Cl)[C@H](O)c1ccc([N+](=O)[O-])cc1 — higher, 1.03
- CCC(NC(C)C)C(O)c1ccc(O)c(O)c1.CS(=O)(=O)O (centres undefined) — higher, 1.04
- O=C(NCO)c1ccc([N+](=O)[O-])cc1 — higher, 1.02
- CCCCCCCCCCCCCCCC(=O)OC[C@H](NC(=O)C(Cl)Cl)[C@H](O)c1ccc([N+](=O)[O-])cc1 — higher, 0.604
- C[C@@H]1CN([C@H](C)CO)C(=O)c2cc(NC(=O)Nc3ccc(F)cc3)ccc2O[C@@H](C)CCCCO[C@H]1CN(C)C(=O)Nc1ccc(C(F)(F)F)cc1 — higher, 1
- Cc1ccc(S(=O)(=O)N(C)C[C@H]2OCCCC[C@H](C)Oc3ccc(NC(=O)Nc4ccccc4)cc3C(=O)N([C@H](C)CO)C[C@@H]2C)cc1 — higher, 1.07
- C[C@@H]1CN([C@H](C)CO)C(=O)c2cc(NS(=O)(=O)c3ccccc3)ccc2O[C@@H](C)CCCCO[C@H]1CN(C)Cc1ccc(C(F)(F)F)cc1 — higher, 1.07
- C[C@@H]1CCCCO[C@@H](CN(C)CC2CCCCC2)[C@@H](C)CN([C@H](C)CO)C(=O)c2cc(NS(=O)(=O)c3ccccc3)ccc2O1 — higher, 0.975
- C=CCC[C@@H](Cc1ccc(F)cc1)C(=O)OC[C@@H](Cc1c[nH]c2ccccc12)NC(=O)[C@@H](CC=C)CC(=O)N(CCO)Cc1ccccc1 — higher, 1.1
- C[C@@H]1CN([C@H](C)CO)C(=O)c2cccc(NC(=O)C3CCOCC3)c2O[C@H]1CN(C)Cc1ccc(-c2ccccc2)cc1 — higher, 1
- O=C(CCCCCC(=O)N/N=C/[C@H](O)[C@@H](O)[C@H](O[C@@H]1O[C@H](CO)[C@H](O)[C@H](O)[C@H]1O)[C@H](O)CO)NO — higher, 1.01
- COc1ccc2c3c([nH]c2c1)[C@H](CO)N(C[C@]13CN(C1)C(=O)Cc1cccnc1)S(=O)(=O)c1ccc(cc1)C — higher, 0.987
- CCn1cc(C(=O)O)c(=O)c2cnc(N3CCCC3)nc21 — higher, 1.09
- O=C(O)c1cnc(N2CCCC2)nc1 — higher, 1.03
- CCn1cc(C(=O)O)c(=O)c2ccc(C)nc21 — higher, 1.02
- NC(=O)c1cc(S(N)(=O)=O)ccc1Cl — higher, 0.993
- C[C@H]1CN([C@@H](C)CO)C(=O)c2cc(NC(=O)Nc3ccc(F)cc3)ccc2O[C@H]1CN(C)S(C)(=O)=O — higher, 1.02
- Cc1noc(C)c1S(=O)(=O)N(C)C[C@@H]1Oc2ccc(NS(C)(=O)=O)cc2CC(=O)N([C@@H](C)CO)C[C@H]1C — higher, 1.01
- C[C@@H]1CCCCO[C@@H](CN(C)C(=O)Nc2ccc3c(c2)OCO3)[C@@H](C)CN([C@H](C)CO)C(=O)c2cc(NC(=O)Nc3ccc4c(c3)OCO4)ccc2O1 — higher, 1.02
- C[C@@H]1CN([C@@H](C)CO)C(=O)c2cc(NC(=O)Nc3ccc(F)cc3)ccc2O[C@@H](C)CCCCO[C@@H]1CN(C)Cc1ccncc1 — higher, 0.93
- Cc1noc(C)c1NC(=O)N(C)C[C@@H]1Oc2c(NC(=O)Nc3ccc(C(F)(F)F)cc3)cccc2C(=O)N([C@@H](C)CO)C[C@@H]1C — higher, 0.943
- Cc1cc(O)c(C=O)c(O)c1C(=O)O — higher, 1.07
- COC(=O)c1c(C)cc(OC(=O)c2c(C)cc(O)c(C=O)c2O)c(C)c1O — higher, 0.867
- COc1ccc(NC(=O)Nc2ccc3c(c2)C(=O)N([C@@H](C)CO)C[C@H](C)[C@H](CN(C)C(=O)Nc2ccc4c(c2)OCO4)OCCCC[C@@H](C)O3)cc1 — higher, 1.04
- Cc1noc(C)c1NC(=O)Nc1ccc2c(c1)C(=O)N([C@H](C)CO)C[C@@H](C)[C@@H](CN(C)C(=O)NC1CCCCC1)OCCCC[C@H](C)O2 — higher, 1.02
- C[C@H]1CN([C@@H](C)CO)C(=O)c2cc(N(C)C)ccc2O[C@H]1CN(C)S(C)(=O)=O — higher, 0.993
- Cc1cn2nc([C@@H]3CCCCN3C(=O)c3cc(Cl)ccc3NS(C)(=O)=O)cc2nc1N1CC[C@H](N)C1 — higher, 0.981
- O=C(C[C@@H]1CC[C@@H]2[C@H](COC[C@H](O)CN2S(=O)(=O)c2ccccc2)O1)NCc1ccc2c(c1)OCO2 — higher, 0.99
- C[C@@H]1CCCCO[C@H](CN(C)Cc2ccccc2)[C@@H](C)CN([C@@H](C)CO)C(=O)c2cc(NS(=O)(=O)c3ccc(Cl)cc3)ccc2O1 — higher, 0.981
- Cc1noc(C)c1S(=O)(=O)Nc1ccc2c(c1)C(=O)N([C@H](C)CO)C[C@H](C)[C@H](CN(C)Cc1ccncc1)O2 — higher, 0.999
- COCCOC(=O)N1C(=O)[C@@]2(c3cc(C#CCCO)ccc31)[C@H](C(=O)Nc1nc3ccccc3s1)[C@H]1C(=O)O[C@H](c3ccccc3)[C@H](c3ccccc3)N1[C@@H]2c1ccc(O)cc1 — higher, 1.02
- C[C@H](CO)N1C[C@H](C)[C@@H](CN(C)Cc2ccc(C(=O)O)cc2)OCCCC[C@H](C)Oc2ccc(NS(=O)(=O)c3ccc(F)cc3)cc2C1=O — higher, 0.967
- C=C1C(=O)O[C@@H]2/C=C(\CO[C@@H]3O[C@H](CO)[C@@H](O)[C@H](O)[C@H]3O)CC/C=C3\C[C@H](OC3=O)[C@@H]12 — higher, 0.997
- C[C@@H]1CN([C@@H](C)CO)C(=O)Cc2cc(NC(=O)Cc3cn(C)c4ccccc34)ccc2O[C@H]1CN(C)Cc1ccc(C(=O)Nc2ccccc2N)cc1 — higher, 0.988
- C[C@H](O)CC1=C[C@H](O)[C@@H](C)OC1=O — higher, 1.01
- C[C@]1(C(=O)NCc2ccccc2)c2ccccc2C(=O)N(Cc2ccc(OC(F)(F)F)cc2)[C@H]1c1ccc(CO)cc1 — higher, 0.983
- NCC1CCC(N)C(OC2C(N)CC(N)C(OC3OC(CO)C(O)C(N)C3O)C2O)O1 (centres undefined) — higher, 0.947
- NC[C@@H]1O[C@H](O[C@H]2[C@@H](O)[C@H](O[C@@H]3[C@@H](O)[C@H](N)C[C@H](N)[C@H]3O[C@@H]3O[C@H](CO)[C@@H](O)C[C@H]3N)O[C@@H]2CO)[C@H](N)[C@@H](O)[C@@H]1O[C@H]1O[C@H](CO)[C@@H](O)[C@H](O)[C@@H]1O — higher, 1.01
- CNC1C(OC2OC(CO)C(N)C(O)C2O)OC2CC(N)C(OC3C(N)CC(N)C(O)C3O)OC2C1O.O=S(=O)(O)O (centres undefined) — higher, 1.2
- CN[C@@H]1[C@@H](O[C@H]2O[C@H](CO)[C@@H](N)[C@H](O)[C@H]2O)O[C@H]2C[C@@H](N)[C@H](O[C@H]3[C@H](O)[C@@H](O)[C@H](N)C[C@@H]3N)O[C@@H]2[C@@H]1O — higher, 0.978
- C[C@H]1CN([C@@H](C)CO)C(=O)CCCn2cc(nn2)CO[C@@H]1CN(C)S(=O)(=O)c1cccc(C#N)c1 — higher, 0.987

In the case of `C[C@H]1COc2c(C3(N)CC3)c(F)cc3c(=O)c(C(=O)O)cn1c23`, the relative growth is reported as 0.0591 (active).
In the case of `CC1COc2c(C3(N)CC3)c(F)cc3c(=O)c(C(=O)O)cn1c23.CS(=O)(=O)O` (centres undefined), the relative growth is reported as 0.0476 (active).
For `CS(=O)(=O)c1ccc(C(O)C(CF)NC(=O)C(Cl)Cl)cc1` (centres undefined), the relative growth was 0.0463 (active).
In the case of `O=C([O-])CCC(=O)OCC(NC(=O)C(Cl)Cl)C(O)c1ccc([N+](=O)[O-])cc1.[Na+]` (centres undefined), the relative growth is reported as 0.0517 (active).
In the case of `O=C(NC(CO)C(O)c1ccc([N+](=O)[O-])cc1)C(Cl)Cl` (centres undefined), the relative growth is reported as 0.0428 (active).
In the case of `CCn1cc(C(=O)O)c(=O)c2cnc(N3CCNCC3)nc21`, the relative growth is reported as 0.05 (active).
For `CCn1cc(C(=O)O)c(=O)c2cc(F)c(N3CCNCC3)nc21`, the relative growth was 0.049 (active).
`CCOC(=O)c1c(C)cc(O)c(C=O)c1O` was tested, and the relative growth was 0.0424 (active).
With `N[C@H]1CCN(c2nc3c(cc2F)c(=O)c(C(=O)O)cn3-c2ccc(F)cc2F)C1` the relative growth was 0.17 (active).
In the case of `Cc1ccc(S(=O)(=O)O)cc1.NC1CCN(c2nc3c(cc2F)c(=O)c(C(=O)O)cn3-c2ccc(F)cc2F)C1.O` (centres undefined), the relative growth is reported as 0.0925 (active).
`N[C@@H]1[C@H]2CN(c3nc4c(cc3F)c(=O)c(C(=O)O)cn4-c3ccc(F)cc3F)C[C@@H]12` was tested, and the relative growth was 0.0389 (active).
In the case of `NCC1OC(OC2C(N)CC(N)C(OC3OC(CO)C(O)C(N)C3O)C2O)C(N)CC1O` (centres undefined), the relative growth is reported as 0.0445 (active).
In the case of `NC[C@H]1O[C@H](O[C@H]2[C@H](O)[C@@H](O[C@H]3O[C@H](CO)[C@@H](O)[C@H](N)[C@H]3O)[C@H](N)C[C@@H]2N)[C@H](N)C[C@@H]1O`, the relative growth is reported as 0.0393 (active).
